{
  "source": "PubChem BioAssay AID1159580",
  "about": "(chemical genetic matrix, 2015)",
  "experiment": "chemical genetic growth profiling, strain panel (AID 1159580);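 also: tested at 20 µM; growth read once vehicle control cultures reached saturation at 30 °C; 1 = growth at the plate median or of vehicle wells; lower values mean less growth of the strain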",
  "conditions": "S. cerevisiae deletion strains, growth OD",
  "note": "Out of some 5,500 compounds screened, about 2,000 (36%) were called active. Roughly 18% stayed inconclusive and do not appear here. This is one part of the list. Unmarked numbers belong to inactive results. Rule as the data show it: active = normalized growth mostly below about 0.91 (no sharp cut-off); inconclusive = no clear call, values can overlap the other calls; inactive = mostly above about 0.92.",
  "data": [
    {"compound": "C[N+](C)(C)CCOC(=O)CBr", "values": [
      {"measurement": "normalized growth", "setting": "locus YDR150W, strain NUM1, hits give low values", "result": "1.06 [resistant] (active)"},
      {"measurement": "normalized growth", "setting": "locus YDR363W, strain ESC2, hits give low values", "result": 1.05},
      {"measurement": "normalized growth", "setting": "locus YER002W, strain NOP16, hits give low values", "result": 1},
      {"measurement": "normalized growth", "setting": "locus YGR078C, strain PAC10, hits give low values", "result": 1.02},
      {"measurement": "normalized growth", "setting": "locus YMR263W, strain SAP30, hits give low values", "result": 1.01},
      {"measurement": "normalized growth", "setting": "locus YNL153C, strain GIM3, hits give low values", "result": 1.07},
      {"measurement": "normalized growth", "setting": "locus YNL175C, strain NOP13, hits give low values", "result": 1.02},
      {"measurement": "normalized growth", "setting": "locus YNL197C, strain WHI3, hits give low values", "result": 0.985},
      {"measurement": "normalized growth", "setting": "locus YNL224C, strain SQS1, hits give low values", "result": 1.01},
      {"measurement": "normalized growth", "setting": "locus YOR083W, strain WHI5 (second series), hits give low values", "result": 1.05},
      {"measurement": "normalized growth", "setting": "locus YPL241C, strain CIN2, hits give low values", "result": 1.01}
    ]}
  ]
}
